# Assay results reported in PubChem BioAssay (NCATS).
# Results filed as inconclusive are left out. Where a call stands in place of a potency, no number is given. A number with no mark means an inactive call. Calls of active or inactive are those of the source. Calls come from the whole dose curve; as a rule, active = well fitted inhibition curve with a large enough effect; inconclusive = small, poorly fitted or top-dose-only effect; inactive = flat fitted curve, though single readings scatter.
# Tests used:
# [1] = qHTS profiling for inhibitors of Plasmodium falciparum proliferation (AID 504749); for all read-outs here: nearly all actives have a fitted effect of over 60% in size; conditions: P. falciparum in erythrocytes, SYBR Green DNA, 72 h; for activity, negative = inhibition: at 28.7 µM (top of the series)
# Outline: (§1)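 P. falciparum-infected erythrocytes (0.3% parasitemia, 2.5% hematocrit) incubated with compound 72 h at 37 C, 5% CO2. Parasite DNA detected by SYBR Green after lysis, overnight at room temperature; normalised to 0.29 uM artemisinin and DMSO.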
# 3D7 = test: as above; conditions: P. falciparum in erythrocytes, SYBR Green DNA, 72 h; series mostly up to 28.7 µM
# Outline: as §1
# AA1029 = test: as above; conditions: P. falciparum in erythrocytes, SYBR Green DNA, 72 h; series mostly up to 28.7 µM
# Outline: as §1
# AS120 = test: as above; conditions: P. falciparum in erythrocytes, SYBR Green DNA, 72 h; series mostly up to 28.7 µM
# Outline: as §1
# ATS189 = test: as above; conditions: P. falciparum in erythrocytes, SYBR Green DNA, 72 h; series mostly up to 28.7 µM
# Outline: as §1
# ATS95 = test: as above; conditions: P. falciparum in erythrocytes, SYBR Green DNA, 72 h; series mostly up to 28.7 µM
# Outline: as §1
# C2A = test: as above; conditions: P. falciparum in erythrocytes, SYBR Green DNA, 72 h; series mostly up to 28.7 µM
# Outline: as §1
# CP185 = test: as above; conditions: P. falciparum in erythrocytes, SYBR Green DNA, 72 h; series mostly up to 28.7 µM
# Outline: as §1
# CP191 = test: as above; conditions: P. falciparum in erythrocytes, SYBR Green DNA, 72 h; series mostly up to 28.7 µM
# Outline: as §1
# CP192 = test: as above; conditions: P. falciparum in erythrocytes, SYBR Green DNA, 72 h; series mostly up to 28.7 µM
# Outline: as §1
# CP201 = test: as above; conditions: P. falciparum in erythrocytes, SYBR Green DNA, 72 h; series mostly up to 28.7 µM
# Outline: as §1
# CP203 = test: as above; conditions: P. falciparum in erythrocytes, SYBR Green DNA, 72 h; series mostly up to 28.7 µM
# Outline: as §1
# CP211 = test: as above; conditions: P. falciparum in erythrocytes, SYBR Green DNA, 72 h; series mostly up to 28.7 µM
# Outline: as §1
# CP215 = test: as above; conditions: P. falciparum in erythrocytes, SYBR Green DNA, 72 h; series mostly up to 28.7 µM
# Outline: as §1
# CP217 = test: as above; conditions: P. falciparum in erythrocytes, SYBR Green DNA, 72 h; series mostly up to 28.7 µM
# Outline: as §1
# 7G8 = test: as above; conditions: P. falciparum in erythrocytes, SYBR Green DNA, 72 h; series mostly up to 28.7 µM
# Outline: as §1
# CP194 = test: as above; conditions: P. falciparum in erythrocytes, SYBR Green DNA, 72 h; series mostly up to 28.7 µM
# Outline: as §1
# Potency is the fitted concentration of half-maximal effect.
Compound,"activity, negative = inhibition ([1]; parasite line A) [%]","activity, negative = inhibition ([1]; parasite line B) [%]",Potency (3D7),Potency (AA1029),Potency (AS120),Potency (ATS189),Potency (ATS95),Potency (C2A),Potency (CP185),Potency (CP191),Potency (CP192),Potency (CP201),Potency (CP203),Potency (CP211),Potency (CP215),Potency (CP217),Potency ([1]; parasite line B),Potency (7G8),Potency (CP194),Potency ([1]; parasite line A)
COC(=O)CCC(=O)CN,6.69,8.06,inactive,inactive,inactive,inactive,inactive,inactive,inactive,inactive,inactive,inactive,inactive,inactive,inactive,inactive,,,,
O=C(Nc1cccc(C(F)(F)F)c1)c1cc(Br)cc(Br)c1O,,,,,12.6 µM (active),,,,,,,,15.1 µM (active),12 µM (active),12 µM (active),8.91 µM (active),10 µM (active),6.31 µM (active),,
CC(Cc1ccc(O)c(O)c1)C(C)Cc1ccc(O)c(O)c1 (stereo not given),6.89,-26.4,inactive,inactive,,inactive,inactive,inactive,inactive,inactive,inactive,inactive,inactive,inactive,,inactive,,8.91 µM (active),inactive,
Clc1cc(Cl)c(OCC#CI)cc1Cl,,,11.2 µM (active),12.6 µM (active),,,,8.91 µM (active),,,inactive,,,,,,11.2 µM (active),11.2 µM (active),,11.2 µM (active)
CCOC(=O)C1=C(C)NC(C)=C(C(=O)OCC)C1c1ccccc1C=CC(=O)OC(C)(C)C,,,11.2 µM (active),8.91 µM (active),8.91 µM (active),,10 µM (active),inactive,11.2 µM (active),8.91 µM (active),12 µM (active),,19 µM (active),15.1 µM (active),16.9 µM (active),10 µM (active),,7.94 µM (active),15.1 µM (active),11.2 µM (active)
COCC(=O)Nc1cc(Sc2ccccc2)ccc1N=C(NC(=O)OC)NC(=O)OC,17.1,26.6,inactive,inactive,inactive,inactive,inactive,inactive,inactive,inactive,inactive,inactive,inactive,inactive,inactive,inactive,,,inactive,
CN(C)CCCN1c2ccccc2C(C)(C)c2ccccc21,-5.82,-11.4,inactive,,,,8.91 µM (active),inactive,inactive,,inactive,inactive,,inactive,inactive,inactive,,,,
CN=C(NC#N)Nc1ccc(C2=NNC(=O)C[C@@H]2C)cc1,13.8,8.03,inactive,inactive,inactive,inactive,inactive,inactive,inactive,inactive,,,,,,inactive,,inactive,,
C=C1C(=CC=C2CCC[C@@]3(C)[C@@H]2CC[C@H]3[C@H](C)CCCC(C)C)C[C@@H](O)C[C@@H]1O,,,11.2 µM (active),inactive,,,,10 µM (active),,11.2 µM (active),inactive,inactive,inactive,inactive,inactive,,,10 µM (active),inactive,
CCCCC(=O)O[C@]1(C(=O)CO)[C@H](C)C[C@H]2[C@@H]3CCC4=CC(=O)C=C[C@]4(C)[C@@]3(F)[C@@H](O)C[C@@]21C,,,,inactive,,inactive,inactive,inactive,inactive,inactive,inactive,inactive,,inactive,inactive,inactive,,8.91 µM (active),inactive,
C#C[C@]1(O)CC[C@H]2[C@@H]3CCC4=CCCC[C@@H]4[C@H]3C(=C)C[C@@]21CC,,,,,,,,inactive,,10 µM (active),inactive,inactive,inactive,inactive,inactive,,,inactive,inactive,
COC(=O)[C@H]1[C@H]2CC3c4[nH]c5ccccc5c4CCN3C[C@@H]2CC[C@@H]1O (stereo not given in full),14.5,13.8,,inactive,inactive,inactive,inactive,inactive,inactive,inactive,,,,,,inactive,,inactive,,
